Laboratory results from the supplement of paper PMC11001985.
A number with no mark means an inactive call.

Compound: C#CCNC(=O)CCSSCCC(=O)NCCc1ccc(C=O)c(C=O)c1
Assay: lysine labeling ratio R10:1 (500 µM / 50 µM probe), SILAC-ABPP in living cells; higher = lower intrinsic lysine reactivity toward the probe, active = 2 or less
Conditions: HeLa; probe concentrations 500 vs 50 µM
Procedure, shortened: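 Living SILAC light and heavy HeLa cells in PBS at room temperature were treated with an alkyne-tagged, disulfide-linked lysine probe at 50 µM or 500 µM, with forward and reverse label swaps. The mixed lysates were clicked to biotin-azide, digested with trypsin, captured on neutravidin, released with DTT, alkylated and run by LC-MS/MS on a TIMS-TOF Pro. R for each lysine is the filtered median high-probe/low-probe MS1 peptide ratio, taken again as the median over forward and reverse replicates. Any value above 20 is set to 20.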

UniProt P35579, sequence (P35579 whole entry): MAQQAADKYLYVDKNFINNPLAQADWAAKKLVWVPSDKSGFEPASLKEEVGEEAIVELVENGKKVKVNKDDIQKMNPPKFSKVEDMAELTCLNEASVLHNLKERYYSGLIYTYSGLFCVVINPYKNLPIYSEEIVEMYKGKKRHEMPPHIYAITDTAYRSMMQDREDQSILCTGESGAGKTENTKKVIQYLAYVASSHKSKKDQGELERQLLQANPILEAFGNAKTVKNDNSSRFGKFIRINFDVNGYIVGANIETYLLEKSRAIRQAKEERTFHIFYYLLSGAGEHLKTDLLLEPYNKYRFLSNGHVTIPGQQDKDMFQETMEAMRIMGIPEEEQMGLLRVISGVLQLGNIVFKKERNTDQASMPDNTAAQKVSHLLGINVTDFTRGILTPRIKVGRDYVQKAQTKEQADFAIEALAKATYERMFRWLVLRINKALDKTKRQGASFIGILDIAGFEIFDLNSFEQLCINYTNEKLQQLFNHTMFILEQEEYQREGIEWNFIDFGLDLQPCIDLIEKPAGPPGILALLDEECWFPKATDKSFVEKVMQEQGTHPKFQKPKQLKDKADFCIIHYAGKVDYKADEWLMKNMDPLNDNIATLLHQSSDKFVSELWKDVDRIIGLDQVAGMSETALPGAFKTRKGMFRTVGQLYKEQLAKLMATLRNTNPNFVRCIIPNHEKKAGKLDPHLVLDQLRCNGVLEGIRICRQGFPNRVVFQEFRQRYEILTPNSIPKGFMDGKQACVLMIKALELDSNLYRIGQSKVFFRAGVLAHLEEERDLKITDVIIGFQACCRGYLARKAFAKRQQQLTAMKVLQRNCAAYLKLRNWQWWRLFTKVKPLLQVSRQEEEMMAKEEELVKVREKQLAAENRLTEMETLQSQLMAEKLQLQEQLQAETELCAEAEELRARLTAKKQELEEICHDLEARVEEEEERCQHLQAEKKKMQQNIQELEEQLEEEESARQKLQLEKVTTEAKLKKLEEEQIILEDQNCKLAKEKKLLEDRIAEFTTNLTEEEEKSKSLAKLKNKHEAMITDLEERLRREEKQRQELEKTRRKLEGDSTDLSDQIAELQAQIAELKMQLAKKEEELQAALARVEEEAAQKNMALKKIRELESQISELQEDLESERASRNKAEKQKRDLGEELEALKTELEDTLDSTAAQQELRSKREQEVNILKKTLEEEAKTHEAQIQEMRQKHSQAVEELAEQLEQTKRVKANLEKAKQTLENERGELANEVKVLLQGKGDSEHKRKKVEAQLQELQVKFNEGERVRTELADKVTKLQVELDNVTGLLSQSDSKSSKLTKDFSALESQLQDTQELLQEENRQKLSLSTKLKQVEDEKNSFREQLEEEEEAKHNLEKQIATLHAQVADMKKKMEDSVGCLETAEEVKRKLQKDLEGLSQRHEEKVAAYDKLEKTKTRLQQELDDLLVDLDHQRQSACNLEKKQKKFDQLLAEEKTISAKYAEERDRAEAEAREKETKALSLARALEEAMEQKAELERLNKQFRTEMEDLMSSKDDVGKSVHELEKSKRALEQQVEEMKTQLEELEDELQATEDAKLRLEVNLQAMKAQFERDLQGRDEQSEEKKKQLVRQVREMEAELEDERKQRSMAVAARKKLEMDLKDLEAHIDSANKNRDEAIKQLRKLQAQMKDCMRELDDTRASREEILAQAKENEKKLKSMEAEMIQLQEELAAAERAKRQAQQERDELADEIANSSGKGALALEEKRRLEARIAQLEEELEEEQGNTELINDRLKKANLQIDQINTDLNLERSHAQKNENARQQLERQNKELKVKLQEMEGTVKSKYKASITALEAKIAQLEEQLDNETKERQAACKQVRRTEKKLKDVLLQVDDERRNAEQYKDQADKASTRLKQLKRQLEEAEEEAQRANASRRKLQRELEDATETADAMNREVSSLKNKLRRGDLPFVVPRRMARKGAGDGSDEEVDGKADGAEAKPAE
UniProt P00533, sequence (P00533 whole entry): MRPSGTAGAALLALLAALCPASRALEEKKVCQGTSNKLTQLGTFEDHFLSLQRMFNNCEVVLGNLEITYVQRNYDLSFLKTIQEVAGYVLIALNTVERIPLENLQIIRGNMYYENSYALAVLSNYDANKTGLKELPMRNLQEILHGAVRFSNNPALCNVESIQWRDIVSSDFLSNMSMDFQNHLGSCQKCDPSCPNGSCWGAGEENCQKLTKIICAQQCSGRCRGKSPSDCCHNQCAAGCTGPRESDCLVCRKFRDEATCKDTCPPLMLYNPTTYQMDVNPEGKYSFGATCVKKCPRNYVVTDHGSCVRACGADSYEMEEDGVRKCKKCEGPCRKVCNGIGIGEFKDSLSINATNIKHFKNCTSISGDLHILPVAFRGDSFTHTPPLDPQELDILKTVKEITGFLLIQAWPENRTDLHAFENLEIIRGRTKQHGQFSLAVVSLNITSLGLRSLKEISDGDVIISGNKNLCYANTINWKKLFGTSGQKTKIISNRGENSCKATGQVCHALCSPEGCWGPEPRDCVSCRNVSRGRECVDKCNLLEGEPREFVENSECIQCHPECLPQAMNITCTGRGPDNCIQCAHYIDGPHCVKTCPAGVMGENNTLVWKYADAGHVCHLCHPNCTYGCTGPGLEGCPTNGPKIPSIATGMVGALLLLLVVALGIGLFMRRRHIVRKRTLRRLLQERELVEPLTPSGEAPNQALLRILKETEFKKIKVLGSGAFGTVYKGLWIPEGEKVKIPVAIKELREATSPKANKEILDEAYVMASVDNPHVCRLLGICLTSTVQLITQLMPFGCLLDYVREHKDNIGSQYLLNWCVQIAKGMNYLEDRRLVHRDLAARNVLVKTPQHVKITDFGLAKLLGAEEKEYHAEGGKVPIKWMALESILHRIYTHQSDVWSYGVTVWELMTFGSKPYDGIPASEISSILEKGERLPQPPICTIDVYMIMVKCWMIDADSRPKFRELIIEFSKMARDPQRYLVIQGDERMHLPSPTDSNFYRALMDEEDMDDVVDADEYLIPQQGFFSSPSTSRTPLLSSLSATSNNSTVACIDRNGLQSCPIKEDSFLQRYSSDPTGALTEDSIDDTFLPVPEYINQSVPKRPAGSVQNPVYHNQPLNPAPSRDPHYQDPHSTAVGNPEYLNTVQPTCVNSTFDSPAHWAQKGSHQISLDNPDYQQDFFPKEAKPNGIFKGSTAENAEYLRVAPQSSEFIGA
UniProt P10809, sequence (P10809 whole entry): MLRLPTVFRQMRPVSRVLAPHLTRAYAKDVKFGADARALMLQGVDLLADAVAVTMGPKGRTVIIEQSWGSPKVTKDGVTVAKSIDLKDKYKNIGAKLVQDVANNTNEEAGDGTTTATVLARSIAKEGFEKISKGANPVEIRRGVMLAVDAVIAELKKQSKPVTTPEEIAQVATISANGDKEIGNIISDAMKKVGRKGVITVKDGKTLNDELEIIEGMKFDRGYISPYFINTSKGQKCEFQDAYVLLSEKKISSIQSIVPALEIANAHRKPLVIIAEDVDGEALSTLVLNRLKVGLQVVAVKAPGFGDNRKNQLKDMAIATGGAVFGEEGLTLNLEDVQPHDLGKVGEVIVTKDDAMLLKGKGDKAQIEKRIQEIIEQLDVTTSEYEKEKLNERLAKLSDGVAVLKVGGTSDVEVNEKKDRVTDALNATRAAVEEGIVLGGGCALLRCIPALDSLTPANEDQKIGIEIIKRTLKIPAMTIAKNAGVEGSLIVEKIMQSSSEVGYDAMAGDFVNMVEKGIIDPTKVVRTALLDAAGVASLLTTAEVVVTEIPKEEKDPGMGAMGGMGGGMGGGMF
UniProt P12956, sequence (P12956 whole entry): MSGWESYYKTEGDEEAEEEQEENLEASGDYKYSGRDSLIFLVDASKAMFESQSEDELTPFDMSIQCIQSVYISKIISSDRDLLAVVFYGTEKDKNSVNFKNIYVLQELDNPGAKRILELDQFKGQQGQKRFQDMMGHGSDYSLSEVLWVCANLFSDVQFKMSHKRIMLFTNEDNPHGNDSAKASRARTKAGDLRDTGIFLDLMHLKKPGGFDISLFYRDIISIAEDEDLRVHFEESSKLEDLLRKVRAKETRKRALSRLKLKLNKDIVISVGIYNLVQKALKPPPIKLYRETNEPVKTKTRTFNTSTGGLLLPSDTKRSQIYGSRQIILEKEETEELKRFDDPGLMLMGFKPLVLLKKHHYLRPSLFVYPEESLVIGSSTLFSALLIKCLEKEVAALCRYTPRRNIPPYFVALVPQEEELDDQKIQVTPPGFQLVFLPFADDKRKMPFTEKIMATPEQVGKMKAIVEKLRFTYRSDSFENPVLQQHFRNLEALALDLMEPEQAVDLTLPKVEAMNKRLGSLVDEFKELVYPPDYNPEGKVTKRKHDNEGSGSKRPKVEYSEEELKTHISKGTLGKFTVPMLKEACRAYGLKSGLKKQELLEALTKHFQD
UniProt P50454, sequence (P50454 whole entry): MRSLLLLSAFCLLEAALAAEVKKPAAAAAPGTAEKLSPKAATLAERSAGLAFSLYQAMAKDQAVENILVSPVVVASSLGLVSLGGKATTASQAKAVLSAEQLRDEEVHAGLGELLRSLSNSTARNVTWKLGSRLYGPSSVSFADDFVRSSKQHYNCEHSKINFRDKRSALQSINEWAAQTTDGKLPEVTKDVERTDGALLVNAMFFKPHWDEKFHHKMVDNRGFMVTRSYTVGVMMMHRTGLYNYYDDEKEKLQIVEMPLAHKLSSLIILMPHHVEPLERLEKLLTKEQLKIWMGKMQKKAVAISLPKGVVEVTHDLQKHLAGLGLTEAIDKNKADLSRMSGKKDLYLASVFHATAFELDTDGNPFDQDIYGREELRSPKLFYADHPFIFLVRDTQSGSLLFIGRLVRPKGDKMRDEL
UniProt P31949, sequence (P31949 whole entry): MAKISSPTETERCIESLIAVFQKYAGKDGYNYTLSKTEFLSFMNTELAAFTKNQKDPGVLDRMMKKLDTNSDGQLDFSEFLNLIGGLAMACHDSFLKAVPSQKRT
UniProt Q99497, sequence (Q99497 whole entry): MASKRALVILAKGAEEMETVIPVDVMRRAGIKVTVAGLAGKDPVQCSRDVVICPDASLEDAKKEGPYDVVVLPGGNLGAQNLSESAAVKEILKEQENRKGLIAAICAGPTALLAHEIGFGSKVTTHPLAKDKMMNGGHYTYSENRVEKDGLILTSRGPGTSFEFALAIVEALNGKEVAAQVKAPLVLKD

Target | lysine labeling ratio R10:1
PARK7 (lysine site: K148) (UniProt Q99497) | 3.31
CLTC (lysine site: K1501) (UniProt Q00610) | 2.77
SUB1 (lysine site: K80) (UniProt P53999) | 1.69 (active)
CSPG4 (lysine site: K831) (UniProt Q6UVK1) | 5.17
SPTBN1 (lysine site: K1815) (UniProt Q01082) | 2.56
SERPINH1 (lysine site: K39) (UniProt P50454) | 5.74
MYH9 (lysine site: K1631) (UniProt P35579) | 1.9 (active)
CDV3 (lysine site: K15) (UniProt Q9UKY7) | 2.4
UniProt Q15365 (lysine site: K314) | 1.71 (active)
HSPA9 (lysine site: K121) (UniProt P38646) | 1.51 (active)
UniProt Q8N441 (lysine site: K218) | 1.33 (active)
FOLR1 (lysine site: K46) (UniProt P15328) | 12.6
S100A11 (lysine site: K55) (UniProt P31949) | 1.54 (active)
MYH9 (lysine site: K1338) (UniProt P35579) | 1.98 (active)
MYH9 (lysine site: K835) (UniProt P35579) | 8.12
CD97 (lysine site: K483) (UniProt P48960) | 5.15
UniProt Q9HAB3 (lysine site: K437) | 2.11
CD109 (lysine site: K1105) (UniProt Q6YHK3) | 1.09 (active)
GAPDH (lysine site: K5) (UniProt P04406) | 1.43 (active)
AK2 (lysine site: K28) (UniProt P54819) | 10.2

Target | lysine labeling ratio R10:1
UniProt Q14574 (lysine site: K662) | 1.83 (active)
UniProt P62258 (lysine site: K125) | 1.05 (active)
EGFR (lysine site: K328) (UniProt P00533) | 3.46
MSN (lysine site: K501) (UniProt P26038) | 5.08
F11R (lysine site: K97) (UniProt Q9Y624) | 18.5
FLNA (lysine site: K1372) (UniProt P21333) | 2.93
IDE (lysine site: K364) (UniProt P14735) | 2.3
XRCC6 (lysine site: K297) (UniProt P12956) | 1.09 (active)
PVR (lysine site: K153) (UniProt P15151) | 4.25
HMOX1 (lysine site: K243) (UniProt P09601) | 1.07 (active)
DDX3X (lysine site: K491) (UniProt O00571) | 2.59
EGFR (lysine site: K538) (UniProt P00533) | 5.46
CCT4 (lysine site: K42) (UniProt P50991) | 4.65
MTDH (lysine site: K195) (UniProt Q86UE4) | 1.36 (active)
MYH9 (lysine site: K1754) (UniProt P35579) | 3.66
SPTAN1 (lysine site: K2000) (UniProt Q13813) | 0.553 (active)
HSPD1 (lysine site: K364) (UniProt P10809) | 2.45
HSPD1 (lysine site: K523) (UniProt P10809) | 5.04
IGF1R (lysine site: K598) (UniProt P08069) | 5.67
XRCC6 (lysine site: K317) (UniProt P12956) | 3.53
